Measured values: PubChem BioAssay (NCATS)
Inconclusive results are not listed. A number with no mark means an inactive call. Active and inactive are the calls of the source. The call rests on the fitted dose curve; in most records, active means well fitted cell-killing curve with a large enough effect; inconclusive means small, poorly fitted or top-dose-only effect, or effect the other way; inactive means no such curve, though single readings can be large or run the other way.

Assay: Quantitative highthroughput screen to assess conditional lethalithy of SEM cells grown in RPMI1640 with unreated serum (RPMI+s) (AID 1963883); further: nearly all actives have a fitted effect of over 35% in size
Conditions: SEM B-ALL cells, CellTiter-Glo viability, 48 h; series mostly up to 45.8 µM; viability: at the top concentration
Text: Assay Provider: Jason Cantor Ph.D.
Department of Biochemistry
University of Wisconsin-Madison, Madison, WI, USA
Chemical screening studies have identified drug sensitivities across hundreds of cancer cell lines but most putative therapeutics fail to translate. Discovery and development of drug candidates in models that more accurately reflect nutrient levels in human blood is a major challenge. Here we performed high-throughput screens in conventional versus Human Plasma-Like Medium (HPLM) to identify compounds that were "missed" when screening using the artificial culture condition. Sets of conditional anticancer compounds spanned phases of clinical development and included non-oncology drugs were assessed. […] We also traced conditional phenotypes for several chemotherapeutics to availability of HPLM-specific metabolites and confirmed others for compounds whose reported targets are encoded by nonessential genes. Our findings establish generalizable strategies for exploiting conditional lethality in HPLM to reveal therapeutic candidates and mechanisms of action in cancer cells.
Described herein are the results of each viability screens against three cell lines: NOMO1 (an acute myeloid leukemia cell line); P12-Ichikawa (a T-cell acute lymphoblastic leukemia); and SEM (a B-cell ALL). Each assay was screened using 3 different cell culture media: homemade human plasma-Like medium with 10% dialyzed fetal bovine serum (HPLM+ds); RPMI1640 with 10% untreated FBS and 5mM glucose (RPMI+s); and RPMI1640 with 10% dialyzed fetal bovine serum and 5 mM glucose (RPMI+ds).
PROTOCOL TABLE (as described by Inglese J, Shamu CE and Guy RK. 2007)
SEQUENCE No. (e.g., 1, 2, 3, etc.); […] (e.g., Cells, Incubation, Reagent, etc.); VALUE and DESCRIPTION.
1; Cells; 5 uL; white, solid bottom 1536-well Greiner assay plate.
2; Compounds; 23 nL; Kalypsis pin tool (Wako USA) equipped with a 1536-well pin head to transfer to the assay plates.
3; Incubation; 48 hours; 37C incubation.
4; Reagent; 3 uL; CellTiter Glo (Promega).
5; Incubation; 5 min, room temperature
6; Detection; Luminescence, Viewlux PerkinElmer.
NOTES (numbers refer to Sequence numbers above)
1. Briefly, 5 ul of cell reagent was dispensed using a Multidrop Combi Dispenser. The NOMO1 and SEM cells were plated at 500 cells/well and the P12-Ichikawa line at 1000 cells/well.
2. After seeding the cells, 23 nL of MIPE 4.1 library compounds (in DMSO) were added to each plate using a Kalypsys 1536 Pintool dispenser. Bortezomib at final concentration of […] and DMSO were added to each plate as positive and negative controls respectively. For each screen, MIPE 4.1 compounds were added over an eleven-point concentration range […] in 3-fold dilutions.
3. Each plate was covered with a stainless steel gasketed lid to prevent evaporation and incubated for 48 hour at 37C, 95% relative humidity, and 5% CO2.
4-5. Three microliter CellTilter-GloTM luminescent substrate mix (Promega) reagent was added to the assay plate and incubated at room temperature for 5 min.
6. The luminescence signal was measured using a ViewLux (PerkinElmer) multiplate reader with a 2 second exposure time per plate. Data for each compound were normalized as percent viability such that measurements for DMSO and the empty well controls in each plate were defined as 100% and 0%, respectively.
Potency means the concentration at half of the fitted maximal effect.

Structure (SMILES)	viability [%]	Potency
CNC(=O)c1ccc(N2C(=S)N(c3ccc(C#N)c(C(F)(F)F)c3)C(=O)C23CCC3)cc1F	101	–
NC1=NC(=O)N2CC12 (stereo not given)	–	1.87 µM (active)
CCOc1ccccc1-n1c(C(C)N2CCN(C(=O)COc3ccc(Cl)cc3)CC2)nc2ccccc2c1=O (stereo not given)	–	0.417 µM (active)
Cc1ncc(OC[C@@]2(c3cccc(F)c3)C[C@H]2C(=O)Nc2ccc(F)cn2)c(C)n1	85.6	–
CCc1c(C(=O)C(N)=O)c2c(OCC(=O)O)cccc2n1Cc1ccccc1	83.3	–
C[C@]12CCC(=O)C(O)=C1CC[C@@H]1[C@H]3CCC(=O)[C@@]3(C)CC[C@@H]12	100	–
CC(O)(CS(=O)(=O)c1ccc(F)cc1)C(=O)Nc1ccc(C#N)c(C(F)(F)F)c1 (stereo not given)	–	14.8 µM (active)
Cc1ccccc1-n1c(Cn2ncc3c(N)ncnc32)nc2cccc(C)c2c1=O	102	–
CO[C@H]1CCC(O[C@H]2C[C@H]([C@]3(C)CC[C@]4(C[C@H](O)[C@@H](C)[C@@H]([C@@H](C)C=C(C)C(=O)[C@H](C)C[C@H](C)C(=O)O)O4)O3)O[C@]3(O[C@@H]([C@H]4O[C@@](O)(CO)[C@H](C)C[C@H]4C)C[C@H]3C)[C@H]2C)O[C@H]1C (stereo not given in full)	–	1.87 µM (active)
CCOC(=O)c1c(C(C#N)=CN)c2ccc(Cl)c(Cl)c2n1C	–	18.7 µM (active)
CC(C)N[C@@H]1CCn2c(=O)[nH]c3cccc(c32)[C@@H]1O	92.9	–
CCCC(C)(COC(N)=O)COC(=O)NC(C)C (stereo not given)	113	–
CCCC[N+]1(C)[C@H]2CC(OC(=O)[C@H](CO)c3ccccc3)C[C@H]1[C@H]1O[C@H]12 (stereo not given in full)	90.1	–
CN(C)[C@@H]1C(=O)C(C(N)=O)=C(O)[C@@]2(O)C(=O)C3=C(O)c4c(O)cccc4[C@@](C)(O)[C@H]3C[C@@H]12	98.2	–
Cc1cccc(C)c1NC(=O)CN1CCCC1=O	85.2	–
CC(=Cc1csc(C)n1)[C@@H]1C[C@H]2O[C@]2(C)CCC[C@H](C)[C@@H](O)[C@@H](C)C(=O)C(C)(C)[C@@H](O)CC(=O)O1	14.1	–
CCN1C[C@]2(OC(=O)c3ccccc3NC(C)=O)CC[C@H](OC)[C@@]34[C@H]5CC6[C@@H](OC)C[C@](O)(C(C[C@@H]23)[C@@H]14)[C@@]5(O)[C@@H]6OC	–	6.62 µM (active)
c1ccc2c(CN3CCNCC3)cccc2c1	95.2	–
C[C@]12CC[C@H]3[C@@H](CC[C@@]45O[C@H]4C(O)=C(C#N)C[C@]35C)[C@H]1CC[C@H]2O	–	18.7 µM (active)
O=C1C=CC[C@@H]2[C@H]3CCCN4CCC[C@@H](CN12)[C@@H]34	106	–

Structure (SMILES)	viability [%]	Potency
O=C(Oc1ccc([N+](=O)[O-])cc1)N1CCN(Cc2cccc(Oc3ccccc3)c2)CC1	95.4	–
CC1(N2CCC(n3c([C@@H]4CCCNC4)nc4ccccc43)CC2)CCCCCCC1	78.4	–
O=C(Oc1ccc([N+](=O)[O-])cc1)N1CCC(C(O)(c2ccc3c(c2)OCO3)c2ccc3c(c2)OCO3)CC1	99.3	–
NC1CC1c1ccccc1 (stereo not given)	94.1	–
C[C@@]12OC(=O)[C@]1([C@@H](O)[C@@H]1C=CCCC1)NC(=O)[C@H]2CCCl	–	0.0526 µM (active)
COC[C@H]1OC(=O)c2coc3c2[C@@]1(C)C1=C(C3=O)C2CCC(=O)[C@@]2(C)C[C@H]1OC(C)=O (stereo not given in full)	76.1	–
CC(N[C@H]1C[C@H]1c1ccccc1)c1ccc2c(c1)OCCO2 (stereo not given in full)	102	–
CCC1(c2ccc(N)cc2)CCC(=O)NC1=O (stereo not given)	105	–
CNC(=O)N1N=C(c2ccc(N)cc2)c2cc3c(cc2CC1C)OCO3 (stereo not given)	–	8.33 µM (active)
CC(C)(C)[C@]1(O)C[C@@H]2OC(=O)C[C@@]23C(=O)O[C@@H]2OC(=O)[C@H](O)C213 (stereo not given in full)	103	–
CN1C(=O)CCS(=O)(=O)C1c1ccc(Cl)cc1 (stereo not given)	97.5	–
CC(=O)OCC1=C(C(=O)O)N2C(=O)[C@@H](N)[C@@H]2SC1	83.3	–
CC1=C(O)C(=O)C=C2C1=CC=C1[C@@]2(C)CC[C@@]2(C)[C@@H]3C[C@](C)(C(=O)O)CC[C@]3(C)CC[C@]12C	–	2.64 µM (active)
c1cc2c(cc1[C@H]1OC[C@H]3[C@H]1CO[C@H]3c1ccc3c(c1)OCO3)OCO2	70	–
C[C@@H]1[C@H](O)[C@@H](C)C=CC=CCCC=CC=CC=CC=C[C@H](O[C@H]2O[C@@H](C)[C@H](O)[C@@H](N)[C@@H]2O)CC2O[C@](O)(C[C@@H](O)[C@H](O)CC[C@@H](O)C[C@@H](O)C[C@@H](O)CC(=O)O[C@H]1C)C[C@H](O)[C@H]2C(=O)O	103	–
C[C@@H]1CC[C@H]2[C@@H](C)C(=O)O[C@@H]3O[C@@]4(C)CC[C@H]1[C@]32OO4	101	–
O=C(O)C(=O)c1cn(Cc2ccccc2)c2ccc(-c3ccc(OC(F)(F)F)cc3)cc12	94.5	–
CC(C)N(CCNC(=O)CN1CCCC1=O)C(C)C	85	–
CC(=O)N(C)c1cccc(-c2ccnc3c(C(=O)c4cccs4)cnn23)c1	97.7	–
CN(C)[C@@H]1C(=O)C(C(N)=O)=C(O)[C@@]2(O)C(=O)C3=C(O)c4c(O)cccc4[C@@](C)(O)[C@H]3[C@H](O)[C@@H]12	106	–
